S2 tox – cell viability loss in ATXN counter-screen; hit rate 0.49% among 400,000; Potency, µM (highest dose often 56.7 µM), usual class: cytotoxic; S2 cells (HEK-293 line with an ATXN2-luciferase reporter) viability, CellTiter-Fluor protease fluorescence, 24 h; further: nearly all actives have a fitted effect of over 40% in size
KB-V1 MDR tox – kills drug-selected multidrug resistant KB-V1 cells | KB-V1 MDR cells viability, CellTiter-Glo, 72 h | Potency, µM (doses to about 46.1 µM), most hits filed as cytotoxic | hit rate 3.4% among 400,000 | AID 1347076; further: nearly all actives have a fitted effect of over 60% in size
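KB-V1, DMEM (no phenol red) + 10% FBS; cpd pin-transferred, titration series; 72 h, 37 degrees C; CellTiter-Glo, luminescence. Data normalized, curve-fit.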
HT1080-NT tox – kills 2HG-producing HT-1080-NT fibrosarcoma cells; hit rate 1.6% among 360,000; HT-1080-NT fibrosarcoma viability, CellTiter-Glo ATP luminescence, 48 h; Potency, µM (doses to about 46.1 µM), hits mostly cytotoxic;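 further: NT is the 2HG producing partner of a matched IDH1 knockdown line; nearly all actives have a fitted effect of over 55% in size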
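Luminescent CellTiter-Glo readout after 48 hours of compound exposure at 37 degrees C defined viability of HT-1080-NT cells. Activity was normalized to DMSO wells and cell-free media wells; concentration-response curves were fitted and assigned curve classes.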
HT1080 IDH1KD tx – toxicity to HT-1080 IDH1 knockdown cells (counter line). AID 686971. HT-1080 IDH1 knockdown viability, ATP luminescence, 48 h. Potency, µM (highest dose often 46.1 µM), actives largely listed as cytotoxic. hit rate 2% among 360,000
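Luminescent ATP read-out (CellTiter-Glo, 10 min at room temperature) after 48 h compound exposure at 37 °C gave viability of IDH1-knockdown HT-1080 cells. Activity was normalised to DMSO and cell-free wells, then fitted as concentration-response curves.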
ATXN2 expr inh – inhibitors of ATXN2 expression; Potency, µM (titrated, usually from 57 µM), most hits filed as inhibitors; hit rate 0.72% among 360,000; HEK-293 ATXN2-luciferase reporter, luminescence, 24 h; further: nearly all actives have a fitted effect of over 55% in size
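ATXN2-luciferase reporter cells (luciferase flanked by upstream and downstream ATXN2 gene portions) were treated 24 h at 37 °C with compounds at up to 57 uM. SteadyGlo luminescence gave expression; GF-AFC fluorescence gave viability.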
KB-3-1 cytotox – kills parental KB-3-1 adenocarcinoma cells | Potency, µM (highest dose often 46.1 µM), most hits filed as cytotoxic | AID 1347075 | KB-3-1 viability, CellTiter-Glo ATP luminescence, 72 h | hit rate 1.4% among 400,000; further: nearly all actives have a fitted effect of over 60% in size
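Cytotoxicity measured as CellTiter-Glo luminescence after 72 h at 37 C. Compound titrations were pinned onto drug-naive KB-3-1 parental adenocarcinoma cells grown in DMEM with 10% FBS, and normalized data fitted to concentration-response curves.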
Hits are given with their value; . = inactive; ? = inconclusive; / = no result given; ! = a repeat was not active. Compounds with a hit are over-represented: about 6.2% of the library has one in this group of screens. The call rests on the fitted dose curve; in most records, active means well fitted curve in the direction sought with a large enough effect; inconclusive means small, poorly fitted or top-dose-only effect, or another doubt; inactive means no such curve, though single readings can be large; an effect the other way counts as inactive or inconclusive.

SMILES | S2 tox | KB-V1 MDR tox | HT1080-NT tox | HT1080 IDH1KD tx | ATXN2 expr inh | KB-3-1 cytotox
CCN1CCCC1CN(Cc1cc2ccc(C)cc2[nH]c1=O)C(=S)Nc1cccc(OC)c1 (configuration not stated) | . | . | ? | 18µM | . | .
COc1ccc2c(c1)c1c(c(=O)n(-c3cccc(Cl)c3)c(=O)n1CC(=O)NCC1CCCO1)n2C (configuration not stated) | . | . | / | / | . | .
COc1ccc(CCn2c(C3CCCCC3)nc3c(c(=O)c4ccccc4n3C)c2=O)cc1 | ? | 18µM | ? | ? | / | ?
C#CCN(C[C@@H]1[C@@H](OC(=O)Nc2cccs2)[C@@H](OC(=O)Nc2cccs2)Cn2c(=O)ccc(=O)n21)S(=O)(=O)c1ccc(C)cc1 | 3.5µM | . | 18µM | 16µM | 3.5µM | ?
O=c1[nH]c(=S)c2n[nH]nc2[nH]1 | / | ? | / | / | / | .
Cc1ccc(-c2cn3nc(-c4ccccc4)c(-c4ccccc4)nc3n2)cc1 | / | . | . | . | . | .
COc1ccc(C(CCNC(C)c2ccccc2)c2ccc(F)cc2)cc1 (configuration not stated) | ? | 12µM | ? | 18µM | 28µM | ?
O=C(Nc1cccc(C(=O)O)c1)/C(=C/c1ccc([N+](=O)[O-])cc1)NC(=O)c1ccccc1 | . | . | . | . | / | .
C[C@H](O)[C@@H]1CN2CCc3c([nH]c4ccc(-c5ccc6c(c5)OCO6)cc34)[C@@H]2C[C@@H]1N(C)C(=O)Nc1ccc(F)cc1 | 32µM | ? | ? | 21µM | ? | 5.8µM
COC(=O)c1cnc(Nc2nc(C(N)Cc3ccc(OC)cc3)cs2)nc1C(F)(F)F (configuration not stated) | ? | . | 23µM | ? | . | .
CCCCC/C=C\CCC(=O)N[C@H]1[C@H](Oc2c3cc4cc2Oc2ccc(cc2Cl)[C@@H](O[C@@H]2O[C@H](CO)[C@@H](O)[C@H](O)[C@H]2NC(C)=O)[C@@H]2NC(=O)[C@H](NC(=O)[C@@H]4NC(=O)[C@H]4NC(=O)[C@@H](Cc5ccc(c(Cl)c5)O3)NC(=O)[C@H](N)c3ccc(O)c(c3)Oc3cc(O)cc4c3)c3ccc(O)c(c3)-c3c(O[C@H]4O[C@H](CO)[C@@H](O)[C@H](O)[C@@H]4O)cc(O)cc3[C@@H](C(=O)O)NC2=O)O[C@H](CO)[C@@H](O)[C@@H]1O | . | / | / | / | / | /
Cc1c(Cl)cccc1NC(=O)Nc1cccnc1 | . | . | . | . | . | .
Cc1ccc(N(C)S(=O)(=O)c2cccc(C(=O)Nc3nc4ccccc4[nH]3)c2)cc1 | ? | 2.31µM | . | . | . | ?
COc1cc(NC(=O)c2ccc(S(=O)(=O)N(C)c3ccccc3OC)cc2)cc(OC)c1 | . | . | . | . | . | .
Cc1cccc(OCC(=O)Nc2ccc(C(=O)OCc3cc(=O)n4nc(C5CC5)sc4n3)cc2)c1 | . | . | / | / | . | .
CCOc1ccc(-n2c(-c3ccc(Br)cc3)c[n+]3c2CCCCC3)cc1 | ? | . | 8.2µM | ? | ? | ?
CCOC(=O)c1ccccc1NC(=O)c1c(-c2ccccc2)noc1C | . | ? | / | / | . | ?
Cc1ccccc1Oc1nc(-c2ccccn2)nc2ccccc12 | ? | 9.2µM | ? | . | ? | .
O=C(NCc1ccc(N2CCCC2=O)cc1)c1cnccn1 | ? | . | . | . | . | .
O=C(Cc1ccccc1)Nc1ccc(NC(=O)c2cccs2)cc1Cl | . | . | . | . | . | .
O=C(CSc1ccc(Cl)cc1)Nc1cccc(-c2nc3ncccc3o2)c1 | . | 14.6µM | . | . | . | ?
Cc1oc2ncn(CC(C)C)c(=O)c2c1C(=O)N1CCN(c2ccc(F)cc2)CC1 | . | . | / | / | . | .
Cc1nc(N2CCN(Cc3ccccc3)CC2)nc2c1CCC2 | . | . | . | . | . | .
CCOC(=O)N1CCN(c2ccc(C(C)=O)cc2F)CC1C (configuration not stated) | . | . | . | . | / | .
OC(CSc1nnnn1-c1ccccc1)Cn1c2ccccc2c2ccccc21 (configuration not stated) | ? | 20.6µM | . | ? | ? | ?
SMILES | S2 tox | KB-V1 MDR tox | HT1080-NT tox | HT1080 IDH1KD tx | ATXN2 expr inh | KB-3-1 cytotox
O=C(CCl)Nc1cccc(Oc2cnccn2)c1 | 22.4µM | ? | ? | ? | ? | 20.6µM
CCN(CC)c1ccc(/C=N/NC(=O)c2cccc(S(=O)(=O)N3CCOCC3)c2)cc1 | . | . | . | . | . | .
COC(=O)C1CCN(c2nc(CN(C)C3CCOC3)nc3cc(OC)c(OC)cc23)CC1 (configuration not stated) | . | / | / | / | / | /
Cc1ccn2c(=O)c(C(=O)NCCCN3CCCC3=O)c(O)nc2c1 | . | . | . | . | . | .
CC1CCC(C(=O)c2c(O)c3ccccc3oc2=O)CC1 (configuration not stated) | . | 3.66µM | . | . | . | ?
COC(=O)[C@]12CCCCC=C1N(Cc1cccc3ccccc13)C(=O)[C@H](CC(=O)NCc1cccc(C(F)(F)F)c1)C2 | ? | 9.2µM | ? | ? | ? | ?
O=C(/C=C/c1ccco1)N1CCN(S(=O)(=O)/C=C/c2ccccc2)CC1 | . | ? | . | . | . | .
Cc1ccc2c(c1)-c1c(cnn1CC(=O)N1CCN(c3cc(C)ccc3C)CC1)CO2 | . | ? | / | / | . | .
CCSc1nnc(NC(=O)NC(CC)(C(F)(F)F)C(F)(F)F)s1 | ? | . | 18µM | ? | ? | ?

Bioassay records (PubChem BioAssay)
